# VDR inh: blocks the human vitamin D receptor; P11473; VDR-SRC2-3 peptide fluorescence polarization, 2 h; Potency, µM, hits mostly inhibitors; 400,000 tested, 0.93% active
#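 Measured by FP: displacement of SRC2-3 coactivator peptide from VDR by library compounds, following a two-hour ambient incubation.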
# TDP1 inh: inhibitors of human tyrosyl-DNA phosphodiesterase TDP1. AID 485290. Q9NUW8. 350,000 tested, 0.28% active. recombinant TDP1, AlphaScreen DNA substrate cleavage. Potency, µM (series often up to 130 µM), usual class: inhibitors; note: nearly all actives have a fitted effect of over 40% in size
#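 Here, a 5' biotin and 3' phosphotyrosine-FITC DNA oligonucleotide reports Tdp1 activity: intact substrate bridges AlphaScreen beads, while cleavage leaves a 3' phosphate and drops signal. All incubations at room temperature.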
# DT40 TDP1 no CPT: qHTS for Inhibitors of human tyrosyl-DNA phosphodiesterase 1 (TDP1): qHTS in cells in absence of CPT; DT40 Tdp1-/- hTDP1 cells, no CPT, ATP luminescence, 48 h; Potency, µM (series often up to 46.2 µM), actives largely listed as inhibitors; 420,000 tested, 15% active; AID 686978, 2013; note: nearly all actives have a fitted effect of over 55% in size
#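 A cellular qHTS used chicken DT40 cells lacking endogenous Tdp1 but carrying stably transfected human TDP1. Compounds were applied without camptothecin, and cell growth kinetics were judged by ATP-dependent luminescence after ≥48 hr.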
# TDP1 cell CPT: DT40-hTDP1 cell growth loss with CPT. 420,000 tested, 12% active. chicken DT40 Tdp1-/-;hTDP1 cells + 20 nM CPT, ATP luminescence, 48 h. Potency, µM (titrated, usually from 46.2 µM), hits mostly inhibitors; note: nearly all actives have a fitted effect of over 55% in size
#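 Chicken DT40 Tdp1-/- cells stably complemented with human TDP1 were seeded at 400 cells/well in medium containing 20 nM camptothecin, exposed to pin-transferred compounds, and grown at 37 °C for at least 48 hr. Viability was read as ATP luminescence.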
# PLK1 PBD inh: blocks phosphopeptide binding to human PLK1 polo-box domain | Plk1 PBD binding of FITC phosphopeptide, fluorescence polarization | Potency, µM, actives largely listed as inhibitors | 360,000 tested, 2.8% active | AID 720504; note: series mostly up to about 57 µM; nearly all actives have a fitted effect of over 65% in size
# GCN5L2 inh: GCN5L2 (KAT2A) acetyltransferase inhibition. Q92830. GCN5L2 HAT assay, ThioGlo1 CoA-SH fluorescence. Potency, µM (series often up to 58.9 µM), actives largely listed as inhibitors. 390,000 tested, 0.21% active
# Target sequence (Q92830 whole entry, looked up): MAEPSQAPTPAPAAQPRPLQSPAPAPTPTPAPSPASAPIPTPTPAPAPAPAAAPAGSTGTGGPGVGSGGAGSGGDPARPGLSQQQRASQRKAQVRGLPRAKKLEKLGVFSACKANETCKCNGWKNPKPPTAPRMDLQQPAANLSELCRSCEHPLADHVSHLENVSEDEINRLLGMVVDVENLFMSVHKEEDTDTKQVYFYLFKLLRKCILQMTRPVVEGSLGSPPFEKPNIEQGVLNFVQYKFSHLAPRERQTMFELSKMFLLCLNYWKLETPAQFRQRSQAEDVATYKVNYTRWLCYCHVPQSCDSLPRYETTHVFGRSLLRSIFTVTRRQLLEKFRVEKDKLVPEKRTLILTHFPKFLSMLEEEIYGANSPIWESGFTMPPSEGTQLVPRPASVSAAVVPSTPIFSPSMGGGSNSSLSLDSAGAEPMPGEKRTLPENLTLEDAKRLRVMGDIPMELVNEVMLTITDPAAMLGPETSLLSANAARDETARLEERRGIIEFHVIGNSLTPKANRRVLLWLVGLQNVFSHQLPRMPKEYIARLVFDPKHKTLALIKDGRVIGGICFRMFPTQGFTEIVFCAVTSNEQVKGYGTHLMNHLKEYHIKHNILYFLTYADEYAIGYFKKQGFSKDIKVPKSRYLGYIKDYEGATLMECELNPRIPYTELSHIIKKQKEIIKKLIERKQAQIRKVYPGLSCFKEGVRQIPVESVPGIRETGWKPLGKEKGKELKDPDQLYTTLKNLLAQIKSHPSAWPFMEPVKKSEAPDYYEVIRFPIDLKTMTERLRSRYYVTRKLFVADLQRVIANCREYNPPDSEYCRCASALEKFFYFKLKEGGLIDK
#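 Enzyme at 20nM final was mixed with library compounds for 15 min at room temperature. Peptide H3(1-25) at 75uM, acetyl-CoA at 70uM and ThioGlo1 at 50uM were then added. Plates were read immediately and after 20 min (Ex340nm/Em540nm).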
# Hits are given with their value; 0 = inactive; ? = inconclusive; - = not tested or not shown; [ ] = remark or other dose. Most compounds without a hit are left out; they make up all but 18% or so of the library. Calls come from the whole dose curve; as a rule, active = well fitted curve in the direction sought with a large enough effect; inconclusive = small, poorly fitted or top-dose-only effect, or another doubt; inactive = no such curve, though single readings can be large; an effect the other way counts as inactive or inconclusive.
SMILES,VDR inh,TDP1 inh,DT40 TDP1 no CPT,TDP1 cell CPT,PLK1 PBD inh,GCN5L2 inh
O=c1[nH]cc(-c2ccc(Br)cc2)n1Cc1ccccc1,0,-,?,?,0,0
COC(=O)c1ccc(COc2ccc(/C=N/O)cc2OC)o1,0,0,0,0,0,0
Cc1ccc(NC(=O)c2cc(S(=O)(=O)N3CCCCCC3)ccc2F)cc1F,0,0,?,8.2µM,-,0
O=c1[nH]c(SCCc2ccccc2)nc2c1CCC2,-,-,7.31µM,?,0,-
COc1cccc(-c2nn(-c3ccc(C)cc3)cc2C(=O)N2CCc3cc(OC)c(OC)cc3C2)c1,0,-,?,18µM,0,?
Cc1ccc(NC(=O)Cn2c(=O)n(CCCCC(=O)NCc3ccccc3Cl)c(=O)c3ccccc32)cc1C,0,0,?,?,-,0
Clc1cccc(-c2ccc(-c3nc4ccccn4c3NCc3ccccc3)cc2)c1,0,0,23µM,16µM,0,0
COC(=O)C1=Cc2cc(OC)cc([N+](=O)[O-])c2OC1N1CCOCC1 (configuration not stated),0,-,26µM,?,0,0
CCOC(=O)c1ccc(NC(=S)N2CCSC2c2ccc(Cl)cc2)cc1 (configuration not stated),0,0,16µM,?,0,0
O=C(/C=C/c1ccc([N+](=O)[O-])cc1)NCCc1ccccc1,?,0,?,?,17µM,0
Cc1nn(C)c2ncc(C(=O)c3cc(F)ccc3O)cc12,0,0,?,?,0,0[0.501 µM]
COc1ccc(N2CCN(C(CNC(=O)C(C)C)c3ccc4c(c3)OCO4)CC2)cc1 (configuration not stated),0,0,0,0,0,0
CCCCOCCCNC(=O)C[C@@H]1C[C@@]2(C(=O)OC)CC(C)(C)CC=C2N(Cc2ccccc2)C1=O,-,-,?,20.6µM,0,-
COc1ccccc1N1CCN(CCCNC(=O)c2cnn(-c3cccc(Cl)c3)c2C2CCN(C(=O)OC(C)(C)C)CC2)CC1,0,0,7.3µM,9.2µM,-,0
CC(C)C(=O)N1CCN(c2ccc([N+](=O)[O-])c(NC(C)c3ccccc3)c2)CC1 (configuration not stated),?,0,16µM,?,0,0
COc1ccc(CNc2nc(NC(C)=O)nn2-c2ccccc2)cc1,0,0,0,0,0,0
CN(CCO)c1cc(N2CCN(C(=O)c3ccco3)CC2)c2nonc2c1[N+](=O)[O-],0,0,0,0,0,0
COc1ccc(CNC(=O)C(=O)Nc2c3c(nn2-c2ccccc2)CSC3)cc1,0,0,?,?,-,0
N#Cc1ccccc1Cn1cc(/C=N/Nc2ccc([N+](=O)[O-])cn2)c2ccccc21,0,0,23µM,?,0,0
Cc1ccc(S(=O)(=O)n2cnc3ccccc32)cc1,0,0,0,0,0,0
O=[N+]([O-])c1ccc(-n2cnc3ccccc32)c([N+](=O)[O-])c1,0,0,?,?,0,0
CN(C(=O)c1ccc(NC(=O)Cc2cccc(NC(=O)C3CCCN(C(=O)C4CCC4)C3)c2)cc1)C1CC1 (configuration not stated),0,-,?,0,0,-
NC(=O)C1CCN(C(=O)Cc2ccsc2)CC1,0,0,0,0,0,0
COCCNC(=O)Cn1cnc2ccc(S(=O)(=O)N3CCC(C)CC3)cc2c1=O,0,0,0,0,0,0
Cc1ccc(/C=C/C(=O)c2ccccc2O)cc1,?,0,?,?,0,0
SMILES,VDR inh,TDP1 inh,DT40 TDP1 no CPT,TDP1 cell CPT,PLK1 PBD inh,GCN5L2 inh
CCO[C@@H]1OC(C(=O)NCc2nc3ccccc3[nH]2)=C[C@H](c2csc3ccccc23)[C@H]1CCCO,0,0,23µM,23µM,0,0
O=C(Cc1ccc(F)cc1)N/N=C/c1ccncc1,0,0,0,0,0,0
CC(=O)Nc1ccc(S(=O)(=O)Nc2cccc3cccnc23)cc1,0,0,0,0,0,0
CCOc1ccc(/C=C/c2ccc3ccccc3n2)cc1OCC,-,-,2.51µM,2.82µM,-,-
O=C(c1cc(C2CC2)nn1-c1ccccc1)N1CCN(c2ccccn2)CC1,0,0,?,?,0,0
Nc1nc(Nc2ccccc2)nc2c1ncn2[C@@H]1O[C@@H](CO)[C@H](O)[C@H]1O,0,0,0,0,-,0
COc1ccc(CCNC(=O)C2CCC(CNS(=O)(=O)c3ccccc3)CC2)cc1OC (configuration not stated),-,0,-,-,-,0
COc1ccccc1NS(=O)(=O)c1ccc(C(N)=O)cc1,0,0,0,0,24µM,0
CCn1c(=O)c(CCC(=O)N2CCOCC2)c(C)c2c(C)nn(-c3ccccc3)c21,0,0,20.6µM,?,0,0
CS(=O)(=O)N(Cc1ccc(Cl)cc1)c1ccc(C(=O)N/N=C/c2cc3ccccc3nc2Cl)cc1,0,0,23µM,?,0,0
O=C(NC1CCCC1)C(C1CC1)n1c(-c2ccccn2)nc2ccccc21 (configuration not stated),-,-,7.3µM,9.2µM,0,-
COc1ccc(-c2nnc(-c3ccccc3)o2)cc1OC,0,-,?,0,0,0
Cc1ccc(C)c(NC(=O)c2cnc3n(c2=O)CCS3)c1,0,0,0,0,0,0
CCOC(=O)C1CCN(C(=O)Cn2nc(CC)n3cccc3c2=O)CC1,?,0,?,?,27µM,0
COc1cccc(CNC(=O)COC(=O)c2nc(Cl)c(Cl)c(Cl)c2Cl)c1,0,0,?,0.0082µM,0,0
COC(=O)c1ccccc1NC(=O)c1noc2c1CCC2,0,11µM,0,0,?,?
Cc1ccc(S(=O)(=O)N2CC3(O)CN(C(=O)OC(C)C)N(C(=O)OC(C)C)CC3(OC(=O)Nc3cccs3)C2)cc1 (configuration not stated),-,-,18.4µM,?,0,-
O=S(=O)(c1ccccc1)N1CCC(c2ccncc2)CC1,0,0,20.6µM,0,-,0
CCN(CC)CCNC(=O)c1ccc(NC(=O)c2ccc(-n3cncn3)c([N+](=O)[O-])c2)cc1,-,-,0,0,0,-
CCCC[C@]12Cc3ccccc3C(O1)c1c(c3ccccc3oc1=O)O2,-,-,-,-,-,0[12.7 µM]
COc1ccc(CN2CCN(Cc3c[nH]c4ccccc34)CC2)cc1OC,-,-,0,0,0,-
CC(C)CC1C(=O)N(Cc2cn(Cc3ccco3)nn2)CCS(=O)(=O)N1Cc1ccc(-c2ccccc2)cc1 (configuration not stated),-,-,?,15µM,0,-
O=C(c1ccc(N2C(=O)C3C4CC(C(Br)C4Br)C3C2=O)cc1)N1CCCCC1 (configuration not stated),0,31.6µM,0,0,0,0.794µM
CCc1nc2c(OCc3ccc(C(F)(F)F)cc3)cccn2c1N(C)C(C)=O,-,-,?,?,0,-
O=C(Nc1nccs1)[C@@H]1CC=C[C@@H]2CCN(C3CCCCC3)C(=O)[C@@H]21,-,-,0,0,-,-
COc1cccc(-c2ncc3ccccc3c2COC(=O)c2ccc(F)cc2)c1,0,0,20.6µM,?,0,0

# Screening results deposited in PubChem by National Center for Advancing Translational Sciences (NCATS).
